Assay [1] can be described thus: antimalarial activity against Dd2 strain (AID 2302;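 active means growth inhibition above 50% at the single 2 µM test dose, taken to imply half-maximal potency below 2 µM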;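 further: 0% = DMSO untreated growth and 100% = chloroquine plus artemisinin killed control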). To be noted: P. falciparum Dd2 in RBCs, LDH growth readout, 72 h; at 2 µM; active compounds read high.
The nature of assay [2]: human hepatoma cell viability loss – ATP luminescence, cytotoxicity control for P. falciparum antimalarial project, primary screen (AID 2303;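 active means inhibition above 50%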;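 further: 0% = DMSO wells and 100% = digitonin-killed cells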). To be noted: HepG2 viability, 24-48 h, at 10 µM, active compounds read high.
Assay [3] concerns the target L-lactate dehydrogenase (Plasmodium falciparum (isolate CDC / Honduras)) (UniProt Q27743). The assay can be described thus: PfLDH activity inhibition – cell lysate, 3D7 strain, counter-screen for P. falciparum growth inhibition project (AID 2304).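 Further: 0% = vehicle and 100% = reference inhibitor.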 To be noted: P. falciparum 3D7 crude extract, LDH APAD/NBT absorbance; at 2 µM; active compounds read high. (A counterscreen serves to expose hits that act by an unwanted route or on another target.)

The nature of assay [4]: inhibition of 3D7 malaria parasite growth – strain 3D7 (AID 2306).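 Further: 0% = DMSO wells and 100% = chloroquine plus artemisinin control wells.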 To be noted: P. falciparum 3D7 erythrocytic growth, LDH absorbance, 72 h; at 2 µM; active compounds read high.
Assay [5] deals with Calcium-dependent protein kinase 1 (Plasmodium falciparum (isolate 3D7)) (UniProt P62344). Briefly: PfCDPK1 kinase inhibitors, biochemical, TCAMS library (AID 1159585; cut-off not given, nearly all actives have IC50 up to about 0.98 µM;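 further: inhibitors leave more ATP so luminescence rises with inhibition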). To be noted: recombinant PfCDPK1, Kinase-Glo ATP depletion luminescence. A general note: Kinase-Glo measures the ATP left after a reaction by luminescence.
Chain of Calcium-dependent protein kinase 1 (Plasmodium falciparum (isolate 3D7)) (P62344 whole entry, looked up): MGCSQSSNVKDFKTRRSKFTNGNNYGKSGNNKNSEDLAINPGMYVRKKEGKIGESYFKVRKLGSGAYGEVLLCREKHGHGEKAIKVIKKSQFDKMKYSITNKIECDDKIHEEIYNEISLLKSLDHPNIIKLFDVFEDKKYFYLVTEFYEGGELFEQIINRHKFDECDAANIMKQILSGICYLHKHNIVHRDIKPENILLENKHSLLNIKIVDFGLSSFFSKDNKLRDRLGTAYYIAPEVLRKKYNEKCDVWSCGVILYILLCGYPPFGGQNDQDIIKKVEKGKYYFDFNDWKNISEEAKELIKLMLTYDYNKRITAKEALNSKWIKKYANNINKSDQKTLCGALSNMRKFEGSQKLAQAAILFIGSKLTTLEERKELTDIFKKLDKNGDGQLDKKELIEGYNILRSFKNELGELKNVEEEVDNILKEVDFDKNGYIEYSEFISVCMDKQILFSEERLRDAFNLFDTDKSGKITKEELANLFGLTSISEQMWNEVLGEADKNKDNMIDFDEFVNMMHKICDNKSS
For assay [6], the target named is Plasmodium falciparum protein kinase 6 (PK6, PF3D7_1337100) (UniProt Q8IDW1). Briefly: PfPK6 kinase inhibitors, biochemical, TCAMS library (AID 1159586). To be noted: recombinant PfPK6, Kinase-Glo ATP depletion luminescence.
Chain of Plasmodium falciparum protein kinase 6 (PK6, PF3D7_1337100) (Q8IDW1 1-305): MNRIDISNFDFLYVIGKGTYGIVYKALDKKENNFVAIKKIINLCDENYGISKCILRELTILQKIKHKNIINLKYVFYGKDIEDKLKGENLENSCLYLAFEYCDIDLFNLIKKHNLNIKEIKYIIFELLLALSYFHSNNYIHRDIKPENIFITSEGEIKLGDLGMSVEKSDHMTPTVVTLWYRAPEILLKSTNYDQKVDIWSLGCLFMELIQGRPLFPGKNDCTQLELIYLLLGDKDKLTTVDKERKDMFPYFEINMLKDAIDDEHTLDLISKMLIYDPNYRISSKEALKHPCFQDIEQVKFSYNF
The target of assay [7] is Protein kinase 7 (PK7), Plasmodium falciparum 3D7 (PF3D7_0213400) (UniProt Q7YTF7). Briefly: inhibition of Plasmodium PK7 catalytic activity – biochemical, TCAMS antimalarial set, Kinase-Glo luminescence (AID 1159587). To be noted: recombinant PfPK7, Kinase-Glo ATP depletion luminescence.
Chain of Protein kinase 7 (PK7), Plasmodium falciparum 3D7 (PF3D7_0213400) (Q7YTF7 1-343): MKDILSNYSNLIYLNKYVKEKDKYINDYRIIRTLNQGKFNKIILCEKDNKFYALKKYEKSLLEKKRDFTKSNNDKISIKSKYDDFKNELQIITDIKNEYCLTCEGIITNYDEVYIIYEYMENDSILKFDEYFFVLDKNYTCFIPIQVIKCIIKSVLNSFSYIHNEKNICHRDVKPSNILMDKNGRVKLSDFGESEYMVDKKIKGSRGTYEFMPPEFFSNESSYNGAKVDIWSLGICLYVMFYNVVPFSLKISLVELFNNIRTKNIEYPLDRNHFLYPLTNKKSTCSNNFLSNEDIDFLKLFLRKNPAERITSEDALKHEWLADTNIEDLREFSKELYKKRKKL
Assay [8] deals with Calcium-dependent protein kinase 4 (Plasmodium falciparum (isolate 3D7)) (UniProt Q8IBS5). Briefly: PfCDPK4 kinase inhibitors, biochemical, TCAMS library (AID 1159588; cut-off not given, nearly all actives have IC50 up to about 0.91 µM). To be noted: recombinant PfCDPK4, Kinase-Glo ATP depletion luminescence.
Chain of Calcium-dependent protein kinase 4 (Plasmodium falciparum (isolate 3D7)) (Q8IBS5 whole entry, looked up): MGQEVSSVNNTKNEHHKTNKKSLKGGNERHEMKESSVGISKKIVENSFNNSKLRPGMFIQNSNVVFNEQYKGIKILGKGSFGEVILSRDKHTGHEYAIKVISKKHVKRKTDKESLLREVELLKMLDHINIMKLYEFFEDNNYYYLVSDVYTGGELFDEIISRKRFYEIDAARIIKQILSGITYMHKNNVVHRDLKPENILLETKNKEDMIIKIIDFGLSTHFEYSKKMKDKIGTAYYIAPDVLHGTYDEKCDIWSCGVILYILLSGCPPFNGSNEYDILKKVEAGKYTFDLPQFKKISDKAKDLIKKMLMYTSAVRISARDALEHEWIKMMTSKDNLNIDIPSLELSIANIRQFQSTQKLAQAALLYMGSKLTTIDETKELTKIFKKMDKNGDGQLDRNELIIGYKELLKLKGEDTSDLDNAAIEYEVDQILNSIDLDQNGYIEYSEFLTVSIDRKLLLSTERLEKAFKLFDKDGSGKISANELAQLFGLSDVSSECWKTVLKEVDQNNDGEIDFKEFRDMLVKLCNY

In general, inhibition refers to the change of the read-out against control, counted positive when it falls.

A number with no mark means an inactive call. For part of these data: Potency and affinity values are given separately. Active and inactive are the calls of the source. Unless noted, how the calls were made is not given here.

Chain of L-lactate dehydrogenase (Plasmodium falciparum (isolate CDC / Honduras)) (Q27743 whole entry, looked up): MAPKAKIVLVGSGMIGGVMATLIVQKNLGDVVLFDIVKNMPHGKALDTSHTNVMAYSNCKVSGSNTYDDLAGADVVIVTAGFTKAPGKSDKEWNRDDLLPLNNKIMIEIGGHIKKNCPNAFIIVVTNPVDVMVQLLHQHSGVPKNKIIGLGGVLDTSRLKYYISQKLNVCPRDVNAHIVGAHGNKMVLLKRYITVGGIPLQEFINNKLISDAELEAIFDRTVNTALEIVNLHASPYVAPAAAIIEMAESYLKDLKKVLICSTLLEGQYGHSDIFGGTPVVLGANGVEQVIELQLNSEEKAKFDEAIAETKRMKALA

For the compound `N#Cc1cc([N+](=O)[O-])ccc1-n1nc(C(N)=O)n(Cc2cccc(F)c2)c1=S`, the growth inhibition in assay [1] and in assay [4] was 100% (active) throughout. Besides, the inhibition in assay [2] is 6%; in assay [3], -4%. Moreover, the result in assay [5], in assay [6], in assay [7] and in assay [8] was inactive.

Take `COc1ccc(CCNCc2cc3c(C(C)(C)C)nn(-c4ccc(Cl)cc4)c3[nH]c2=O)cc1OC`: the values for the growth inhibition in assay [1] and in assay [4] were 99% (active) and 100% (active), respectively. In addition, the figures for the inhibition in assay [2] and in assay [3] were 13% and 5%, respectively. Besides, the result in assay [5], in assay [6], in assay [7] and in assay [8] was inactive.

`CCOC(=O)c1cc(Cl)ccc1OCCCON1C(N)=NC(N)=NC1(C)C`: the growth inhibition in assay [1] is 95% (active); in assay [4] it was 94% (active). The inhibition was 69% (active) in assay [2] and 3% in assay [3]. Moreover, the result in assay [5], in assay [6], in assay [7] and in assay [8] was inactive.

`CCCC(=O)Nc1ccc(OCCCN(Cc2ccccc2OC(F)(F)F)c2ccc(C#N)c(C(F)(F)F)c2)cc1`: the growth inhibition in assay [1] was 95% (active); in assay [4], 94% (active). Besides, the inhibition in assay [2] is 0%; in assay [3] it was -2%. For the same compound, the outcome in assay [5], in assay [6], in assay [7] and in assay [8] was inactive.

With `CC(C)Oc1cc2c(cc1NS(=O)(=O)c1ccc(-c3ccc(Cl)cc3)cc1)CCN(C)CC2`, the growth inhibition in assay [1] is 65% (active); in assay [4], 99% (active). Further, the values for the inhibition in assay [2] and in assay [3] were 100% (active) and -3%, respectively. For the same compound, the outcome in assay [5], in assay [6], in assay [7] and in assay [8] was inactive.

For the compound `CC(=O)N(C)C1CCN(Cc2cccc(-c3ccc(-c4nc5ccc(F)cc5[nH]4)cc3)c2)C1` (stereo not drawn), the growth inhibition in assay [1] is 19%; in assay [4], 92% (active). Besides, the inhibition in assay [2] is 24%; in assay [3] it was 0%. The outcome in assay [5], in assay [6], in assay [7] and in assay [8] was inactive.

For the compound `COc1ccc(NC(=O)/C=C/c2ccccc2Cl)cc1OCCN1CCC(NC2CC2)CC1`, the figures for the growth inhibition in assay [1] and in assay [4] were 66% (active) and 101% (active), respectively. The inhibition in assay [2] is 23%; in assay [3] it was 3%. For the same compound, the result in assay [5], in assay [6], in assay [7] and in assay [8] was inactive.

`COC(=O)c1cccc(CNCc2cccc(-c3csc(-c4nc5ccccc5[nH]4)c3)c2)c1`: the growth inhibition was 44% in assay [1] and 102% (active) in assay [4]. Besides, the inhibition in assay [2] was -7%; in assay [3] it was 0%. The outcome in assay [5], in assay [6], in assay [7] and in assay [8] was inactive.

Turning to `Cc1cc(C(F)(F)F)cc(-n2ncc(-c3ccc(C(=O)NCCNCc4ccccc4)cc3)c2N)n1`, the values for the growth inhibition in assay [1] and in assay [4] were 9% and 91% (active), respectively. Further, the results for the inhibition in assay [2] and in assay [3] were 98% (active) and -1%, respectively. In addition, the result in assay [5], in assay [6], in assay [7] and in assay [8] was inactive.

Regarding `Cn1cnc(CCNC(=O)c2cccc(-c3ccc(-c4nc5ccc(F)cc5[nH]4)cc3)c2)c1`, the growth inhibition in assay [1] was 5%; in assay [4] it was 88% (active). Also, the inhibition is 26% in assay [2] and 4% in assay [3]. The outcome in assay [5], in assay [6], in assay [7] and in assay [8] was inactive.

`COc1ccc(NC(=O)[C@H](CC(C)C)Nc2cc(C)nc(NCCc3ccc(F)cc3)n2)cc1`: the growth inhibition in assay [1] is 79% (active); in assay [4] it was 100% (active). For the same compound, the results for the inhibition in assay [2] and in assay [3] were 1% and -3%, respectively. Besides, the outcome in assay [5], in assay [6], in assay [7] and in assay [8] was inactive.

Turning to `COCCNCc1cccc(-c2ccc3c(Nc4ccc(F)cc4Cl)ccnc3c2)c1`, the growth inhibition was 100% (active) in assay [1] and 103% (active) in assay [4]. For the same compound, the inhibition is 8% in assay [2] and 3% in assay [3]. For the same compound, the outcome in assay [5], in assay [6], in assay [7] and in assay [8] was inactive.

Regarding `Cc1[nH]c2ccccc2c1C(=O)C(C)Sc1nnc(-c2ccccc2F)o1` (stereo not drawn), the growth inhibition in assay [1] and in assay [4] was 99% (active) each time. For the same compound, the results for the inhibition in assay [2] and in assay [3] were 24% and -2%, respectively. The outcome in assay [5], in assay [6], in assay [7] and in assay [8] was inactive.

With `CN1CCc2ccc(NC(=O)Nc3ccc(Cl)c(Cl)c3)cc2C1`, the growth inhibition in assay [1] was 22%; in assay [4], 80% (active). Moreover, the values for the inhibition in assay [2] and in assay [3] were -10% and 1%, respectively. The result in assay [5], in assay [6], in assay [7] and in assay [8] was inactive.

Regarding `COC(=O)c1cccc(CNCc2cccc(-c3cccc(-c4nc5ccccc5[nH]4)c3)c2)c1`, the growth inhibition was 58% (active) in assay [1] and 95% (active) in assay [4]. In addition, the inhibition is 3% in assay [2] and -3% in assay [3]. Moreover, the outcome in assay [5], in assay [6], in assay [7] and in assay [8] was inactive.

On to `CCCCCCC(C)c1cc(O)c2c(c1)OC(=O)CC2(CC)c1ccccn1` (stereo not drawn), for which the growth inhibition is -2% in assay [1] and 100% (active) in assay [4]. Further, the results for the inhibition in assay [2] and in assay [3] were 15% and -2%, respectively. Also, the outcome in assay [5], in assay [6], in assay [7] and in assay [8] was inactive.

Consider `Cc1cccc2[nH]c(-c3ccc(-c4ccc(CNC(C)C)cc4)cc3)nc12`, for which the growth inhibition in assay [1] is 62% (active); in assay [4], 99% (active). In addition, the results for the inhibition in assay [2] and in assay [3] were 12% and 0%, respectively. Besides, the outcome in assay [5], in assay [6], in assay [7] and in assay [8] was inactive.

In the case of `CC(=O)c1sc2ccccc2c1O`, the growth inhibition is -2% in assay [1] and 91% (active) in assay [4]. The inhibition is 14% in assay [2] and 6% in assay [3]. In addition, the outcome in assay [5], in assay [6], in assay [7] and in assay [8] was inactive.

As for `Cc1cccc2[nH]c(-c3ccc(-c4ccc(CNCCN5CCNCC5)cc4)s3)nc12`, the growth inhibition is -2% in assay [1] and 88% (active) in assay [4]. Moreover, the inhibition in assay [2] was 30%; in assay [3], 3%. Also, the result in assay [5], in assay [6], in assay [7] and in assay [8] was inactive.

`Cn1cncc1CCN(Cc1ccc(-c2ccc(C(F)(F)F)cc2)cc1)C(=O)Cn1c(CCc2cccc(F)c2F)cc(=O)c2cccnc21`: the values for the growth inhibition in assay [1] and in assay [4] were 97% (active) and 100% (active), respectively. Further, the results for the inhibition in assay [2] and in assay [3] were 44% and -2%, respectively. Further, the outcome in assay [5], in assay [6], in assay [7] and in assay [8] was inactive.

Take `CC(C)CC(=O)NC1CCN(Cc2c(-c3cccs3)nc3ccccc3c2C(=O)N[C@@H](C)C2CCCCC2)CC1`: the growth inhibition in assay [1] was 97% (active); in assay [4], 96% (active). In addition, the inhibition in assay [2] was -3%; in assay [3] it was -9%. Moreover, the result in assay [5], in assay [6], in assay [7] and in assay [8] was inactive.
